Results reported in the antibiotic and cytotoxicity screens of Wong et al. (2023).
The campaign covered roughly 39,000 compounds. About 1,500 (3.8%) were called active. The list comes from a sample in which actives are over-represented; it also holds similar structures and randomly drawn compounds.

Test system: HSkMC (human skeletal muscle cells)
Experiment: cytotoxicity call (relative viability < 0.9)
Conditions: 10 µM

Compound | cytotoxicity call
CC(C)C#Cc1cnc2c(c1)C(=O)N([C@H](C)CO)C[C@H](C)[C@H](CN(C)S(=O)(=O)c1cn(C)cn1)O2 | inactive
O=C(Nc1ccc(-c2nc3ccc(NC(=O)c4ccc(NC(=O)c5cccc6ccccc56)cc4)cc3[nH]2)cc1)c1ccc(NC(=O)c2cccc3ccccc23)cc1 | inactive
C[C@@H]1CN([C@H](C)CO)C(=O)c2cc(NS(=O)(=O)c3ccccc3)ccc2O[C@@H]1CN(C)Cc1ccc(Oc2ccccc2)cc1 | active
C[C@H](CO)N1C[C@H](C)[C@@H](CN(C)C(=O)Nc2ccc(F)cc2)OCCCC[C@H](C)Oc2ccc(NS(=O)(=O)c3cccs3)cc2C1=O | inactive
CC(C)(O)C#Cc1ccc([C@H]2[C@H](CO)N3CCCCN(S(C)(=O)=O)C[C@@H]23)cc1 | inactive
C(=N\c1nnc2nc[nH]n12)/c1ccco1 | inactive
Cn1cnc(CCNC(=O)C[C@@H]2CC[C@@H]3[C@H](COC[C@@H](O)CN3C(=O)C3CC3)O2)c1 | inactive
O=C(CCCl)NCCc1ccccc1 | inactive
C[C@@H]1CN([C@H](C)CO)C(=O)c2cccc(NC(=O)Nc3ccccc3)c2O[C@@H]1CN(C)Cc1ccc(Cl)c(Cl)c1 | inactive
CC(=O)N[C@@H](Cc1ccccc1)C(=O)NN | inactive
C[C@@H]1CCCCO[C@H](CN(C)Cc2ccc3c(c2)OCO3)[C@H](C)CN([C@@H](C)CO)C(=O)c2cc(NC(=O)Nc3ccc4c(c3)OCO4)ccc2O1 | active
CC(C)(C)c1cccc(N)c1 | inactive
C[C@@H]1CN([C@H](C)CO)C(=O)c2cc(NC(=O)NC3CCCCC3)ccc2O[C@@H](C)CCCCO[C@@H]1CN(C)Cc1ccc2c(c1)OCO2 | inactive
C[C@H]1CN([C@@H](C)CO)C(=O)Cc2cc(NC(=O)Nc3ccc(C(F)(F)F)cc3)ccc2O[C@H]1CN(C)S(=O)(=O)c1ccc(Cl)cc1 | active
COc1cccc(S(=O)(=O)Nc2ccc3c(c2)[C@H]2C[C@@H](CC(=O)NCCc4ccccc4)O[C@H](CO)[C@H]2O3)c1 | active
C[C@H]1CCCCO[C@@H](CN(C)C(=O)Nc2ccc(C(F)(F)F)cc2)[C@@H](C)CN([C@@H](C)CO)C(=O)c2cc(NS(C)(=O)=O)ccc2O1 | inactive
C[C@@H]1CN([C@H](C)CO)C(=O)c2cccc(NC(=O)NC3CCCCC3)c2O[C@H]1CN(C)C(=O)Nc1ccc(C(F)(F)F)cc1 | inactive
C[C@@H]1CN([C@H](C)CO)C(=O)c2cccc(NC(=O)c3ccc(-c4nccs4)cc3)c2O[C@@H]1CN(C)Cc1ccc(C(F)(F)F)cc1 | inactive
